The nature of experiment [1]: NCI Yeast Anticancer Drug Screen. Data for the mec2-1 strain (AID 157). As to conditions: S. cerevisiae mec2-1 strain, at 50.0 µM, hits give high values. The method, boiled down:
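Readout is yeast growth inhibition, normalised to vehicle-treated controls, in the mec2-1 strain exposed to compound.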

Experiment [2] in a line: NCI Yeast Anticancer Drug Screen. Data for the sgs1 mgt1 strain (AID 161).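 Also: 0% = growth of cultures given vehicle only.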 As to conditions: S. cerevisiae sgs1 mgt1 strain, at 50.0 µM, hits give high values. The method, boiled down:
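Compounds are added to genetically altered yeast, and growth is compared with cultures given vehicle alone to give percent inhibition.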

The nature of experiment [3]: NCI Yeast Anticancer Drug Screen. Data for the cln2 rad14 strain (AID 165).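 Also: 0% = growth equal to vehicle treated cultures.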 As to conditions: S. cerevisiae cln2 rad14 strain, at 50.0 µM, hits give high values. The method, boiled down: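 Relative to vehicle controls, growth inhibition of compound-treated cln2 rad14 yeast was recorded.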
A short description of experiment [4]: NCI Yeast Anticancer Drug Screen. Data for the mlh1 rad18 strain (AID 175). As to conditions: S. cerevisiae mlh1 rad18 strain growth inhibition; at 50.0 µM; hits give high values. The method, boiled down:
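Test agents were incubated with a yeast strain of defined genotype (DNA damage repair defect). Inhibition of growth was derived by comparison with vehicle-exposed cultures.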

Experiment [5] is described as follows: NCI Yeast Anticancer Drug Screen. Data for the rad50 strain (AID 155).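 Also: 0% = growth of vehicle-only cultures of the same strain.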 As to conditions: S. cerevisiae rad50 strain growth inhibition; at 50.0 µM; hits give high values. The method, boiled down:
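Yeast carrying a defined DNA repair defect were exposed to test compounds, and growth was compared with vehicle-treated controls to give percent inhibition.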

Experiment [6] can be described thus: NCI Yeast Anticancer Drug Screen. Data for the bub3 strain (AID 167). As to conditions: S. cerevisiae bub3 mutant strain, at 50.0 µM, hits give high values. The method, boiled down: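 Compounds were applied to a genetically altered yeast strain carrying a cell-cycle control defect. Growth inhibition was scored against vehicle-treated controls.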

The panel holds about 79,000 compounds, 15% with a hit somewhere; the sample as a whole holds those more often. Values without a mark were called inactive. The source made the active and inactive calls. Rule as the data show it: active = growth inhibition above about 70%; inactive = the rest.

As to `C=C(CCC(C(=O)O)C1CCC2(C)C3=C(CCC12C)C1(C)CCC(O)C(C)(C)C1CC3)C(C)C` (configuration not stated), the growth inhibition in experiment [1] was -29.5%; in experiment [2], -0.75%; in experiment [3], 2.15%; in experiment [4] it was -8.25%.

On to `Cc1ccc(NCN2C(=O)c3ccccc3C2=O)cc1Cl`, for which the results for the growth inhibition in experiment [5] and in experiment [4] were 20.1% and 28.3%, respectively.

With `C=CCCCCCCCCC(=O)Cl`, the growth inhibition is 33.9% in experiment [5] and 11.1% in experiment [4].

Turning to `Cc1nc(-[n+]2nc(-c3ccccc3)nn2-c2ccccc2)sc1C`, the growth inhibition in experiment [1] is -15.2%; in experiment [2], -18.9%; in experiment [6], -26.8%; in experiment [4], 7.4%.

Turning to `CC1CC(C(=O)OC2OC(COC3OC(CO)C(OC4OC(C)C(O)C(O)C4O)C(O)C3O)C(O)C(O)C2O)C2CCC3(C)C(=CCC4(C)C3CCC3C(C)(CO)C(O)C(O)CC34C)C2C1C` (configuration not stated), the growth inhibition in experiment [1] is 68.1%; in experiment [2], 72.8% (active); in experiment [3] it was 26.8%; in experiment [6] it was 77.8% (active); in experiment [4], 24.4%.

Regarding `N/C(Cc1ccc(N)cc1)=N\O`, the figures for the growth inhibition in experiment [5] and in experiment [4] were -17.4% and -13.8%, respectively.

With `N#CC1(c2ccc(Cl)cc2)CCCC1`, the growth inhibition was -15.3% in experiment [5] and -14.8% in experiment [4].

Consider `Cc1ccc(OCC2OC(n3cnc4nc(Cl)nc(Cl)c43)CC2Oc2ccc(C)cc2)cc1` (configuration not stated), for which the growth inhibition was 12.4% in experiment [1]; 50.5% in experiment [2]; 50.2% in experiment [3]; 57.6% in experiment [6]; 15.2% in experiment [4].

Take `Cc1nc2c(Cl)c(Cl)ccc2s1`: the growth inhibition in experiment [5] is 3.6%; in experiment [4] it was 24.2%.

As for `[O-]c1ccccc1/C=N/C(/N=C/c1ccccc1[O-])c1ccccc1O.[O-]c1ccccc1/C=N/C(/N=C/c1ccccc1[O-])c1ccccc1O.[Zr+4]`, the growth inhibition in experiment [1] is 6.4%; in experiment [2], -1.6%; in experiment [6], 14.2%; in experiment [4], 2.4%.

For `O=S(=O)(O)c1ccc(-c2ccccc2)cc1`, the growth inhibition was -0.4% in experiment [5] and -5.4% in experiment [4].

As for `O=C(O)COC1CC(=O)N2c3ccccc3C34CCN5C(=O)C(=O)C(CC53)C1C24` (configuration not stated), the growth inhibition is -1.7% in experiment [5] and -9.5% in experiment [4].

Consider `COc1cc(/C=N/N2CCCCC2)cc(OC)c1OC`, for which the growth inhibition in experiment [1] was -16.6%; in experiment [4] it was -21.8%.

As to `Nc1ccc(I)cc1Cl`, the growth inhibition in experiment [1] was 4.5%; in experiment [4] it was 24.4%.

Turning to `COc1cc(/C=C2\CN(C)C(=O)C2=O)ccc1O`, the growth inhibition in experiment [5] was -11.7%; in experiment [4], -12.2%.

As to `COc1ccc(N=C(C)C(C)=Nc2ccc(OC)cc2)cc1`, the growth inhibition in experiment [1] was 3%; in experiment [2] it was -15.1%; in experiment [3], 14.1%; in experiment [6], 11.6%; in experiment [4], -17.7%.

For the compound `CCCN1CCc2cc(OC)c(OC)cc2C1Cc1ccc(OC)c(OC)c1` (configuration not stated), the growth inhibition in experiment [5] was -13.8%; in experiment [4], -5.7%.

For the compound `Cc1ccc(OCC2OC(n3cnc4c(Cl)nc(Cl)nc43)CC2Oc2ccc(C)cc2)cc1` (configuration not stated), the growth inhibition in experiment [1] is -21.6%; in experiment [2], 23.1%; in experiment [3] it was 7.45%; in experiment [6] it was 27.4%; in experiment [4], -33.5%.

As for `COc1cc2c(cc1C1COc3cc4occc4cc3C1=O)OCO2` (configuration not stated), the growth inhibition in experiment [1] was -33.8%; in experiment [2], 4.05%; in experiment [3], 6.8%; in experiment [4], -25.6%.

On to `O=C(/C=C(\[O-])c1ccccc1)CCCCCCC(=O)/C=C(\[O-])c1ccccc1.O=C(/C=C(\[O-])c1ccccc1)CCCCCCC(=O)/C=C(\[O-])c1ccccc1.O=C(/C=C(\[O-])c1ccccc1)CCCCCCC(=O)/C=C(\[O-])c1ccccc1.[Nd+3].[Nd+3]`, for which the growth inhibition in experiment [1] was 22.5%; in experiment [2], 30.1%; in experiment [6], 31.2%; in experiment [4], 22.1%.

On to `COC(=O)c1cc(C#N)[nH]c1-c1ccsc1`, for which the growth inhibition in experiment [1] is -8%; in experiment [2], -10.8%; in experiment [3] it was 6.4%; in experiment [4] it was 6.9%.

Consider `Cc1cc(N(CCC#N)CCC#N)ccc1/C=N/NC(=O)c1cc(Cl)ccc1O`, for which the growth inhibition in experiment [1] is -18.3%; in experiment [2], -40.8%; in experiment [3], -9.2%; in experiment [6], -23.7%; in experiment [4] it was -32%.

Turning to `COc1cc(-c2cc(=O)c3c(O)cc(C)cc3o2)cc(OC)c1OC`, the growth inhibition in experiment [5] is -0.85%; in experiment [4] it was -17.8%.

In the case of `Cc1c(Cl)cccc1NCN1C(=O)c2ccccc2C1=O`, the values for the growth inhibition in experiment [5] and in experiment [4] were 9.65% and 31.5%, respectively.

As for `CCCCCCC(=O)C(CCCC)(C(=O)OCC)C(=O)OCC`, the growth inhibition was 0.4% in experiment [5] and 7.35% in experiment [4].

As for `CCCCC1C(=O)N(c2ccc(S(=O)(=O)Nc3ccccn3)cc2)N(c2ccc(O)c(C(=O)O)c2)C1=O` (configuration not stated), the growth inhibition is 23.7% in experiment [1]; 6.7% in experiment [2]; 23.2% in experiment [3]; 34.6% in experiment [6]; 8.85% in experiment [4].

For the origin of these results see PubChem BioAssay (NCI).
